In PubChem BioAssay (Tox21):
Values without a mark were called inactive. Inconclusive results are not listed. Entries that show only a call come without a potency. Calls of active or inactive are those of the source. Unless noted, the call rests on the fitted dose curve; in most records, active means well fitted curve in the direction sought with a large enough effect in the repeat runs; inconclusive means weak or mixed curves; inactive means no such curve, though single readings can be large; an effect the other way counts as inactive or inconclusive.

Legend:
[1] = qHTS assay to identify small molecule HDAC inhibitors (AID 1259364);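 further: wild-type HCT-116 cells with endogenous class I/II HDAC activity; top concentration of the series differs between compounds; nearly all actives have a fitted effect of over 45% in size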
In short: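 HCT-116 (wild type), 1,500 cells/well, overnight; compound 2 hr 37C 5% CO2; HDAC-Glo I/II reagent 30 min RT; luminescence readout.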

[2] = qHTS assay to identify small molecule HDAC inhibitors - cell viability counter screen (AID 1259365); further: series mostly up to about 92 µM; nearly all actives have a fitted effect of over 50% in size
In short: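 HCT-116 (wild type), 1,500 cells/well, overnight 37C/5% CO2; compound in DMSO 2hr; CellTiter-Glo 30min RT; luminescence read.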

[3] = qHTS assay to identify small molecule agonists of the sonic hedgehog signaling (Shh) pathway - cell viability counter screen (AID 1259366); further: nearly all actives have a fitted effect of over 50% in size
In short: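 CellTiter-Fluor fluorescence read-out, 1 hr at 37C, added after 23hr compound exposure. Cells: 3T3 Gli1-Luc, an NIH/3T3 clone with stably integrated Gli1-Luc reporter, plated 4hr before compound.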

[4] = qHTS assay to identify small molecule antagonists of the sonic hedgehog signaling (Shh) pathway - cell viability counter screen (AID 1259367); further: nearly all actives have a fitted effect of over 55% in size
In short: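 Viability was read by CellTiter-Fluor fluorescence in the same wells, reagent added 23 hr into compound treatment and incubated 1 hr at 37C. The 3T3 Gli1-Luc reporter cells (2,000/well) received conditioned medium after compound and ran 24 hr.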

[5] = qHTS assay to identify small molecule agonists of the sonic hedgehog signaling (Shh) pathway (AID 1259368; calls by dose curve;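 further: NIH/3T3-derived 3T3Gli1-Luc cells carrying a stable Gli1-driven firefly luciferase reporter; series mostly up to about 92 µM; nearly all actives have a fitted effect of over 15% in size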)
In short: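 Read-out: firefly luciferase luminescence from a Gli1 response element reporter stably integrated in NIH/3T3-derived 3T3Gli1-Luc cells, measured 30 min at room temperature after reagent addition. Compound exposure lasted 24 hr at 37 C, 5% CO2.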

[6] = qHTS assay to identify small molecule antagonists of the sonic hedgehog signaling (Shh) pathway (AID 1259369; calls by dose curve; further: nearly all actives have a fitted effect of over 45% in size; further: potency means the concentration at half of the fitted maximal effect)
In short: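 Luminescence readout: firefly Luc under Gli1 response element in 3T3Gli1-Luc cells (NIH/3T3 clone). Antagonist mode, stimulation by conditioned medium; compound exposure 24hr at 37 C, 5% CO2.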

[7] = target: Estrogen receptor beta (Homo sapiens) (UniProt Q92731); assay: qHTS assay to identify small molecule agonists of the estrogen receptor beta (ER-beta) signaling pathway (AID 1259377; active means well fitted activation curve with a large enough effect in the signal ratio in the repeat runs, not every such curve was filed as active; the % refers to the signal ratio)
In short: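 Beta-lactamase reporter readout: fluorescence of LiveBLAzer B/G FRET substrate after 2 h at room temperature, following 16 h compound treatment of ER-beta-UAS-bla HEK293T cells at 37C in 2% charcoal-stripped FBS medium.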

Sequence of Estrogen receptor beta (Homo sapiens) (Q92731 whole entry, looked up): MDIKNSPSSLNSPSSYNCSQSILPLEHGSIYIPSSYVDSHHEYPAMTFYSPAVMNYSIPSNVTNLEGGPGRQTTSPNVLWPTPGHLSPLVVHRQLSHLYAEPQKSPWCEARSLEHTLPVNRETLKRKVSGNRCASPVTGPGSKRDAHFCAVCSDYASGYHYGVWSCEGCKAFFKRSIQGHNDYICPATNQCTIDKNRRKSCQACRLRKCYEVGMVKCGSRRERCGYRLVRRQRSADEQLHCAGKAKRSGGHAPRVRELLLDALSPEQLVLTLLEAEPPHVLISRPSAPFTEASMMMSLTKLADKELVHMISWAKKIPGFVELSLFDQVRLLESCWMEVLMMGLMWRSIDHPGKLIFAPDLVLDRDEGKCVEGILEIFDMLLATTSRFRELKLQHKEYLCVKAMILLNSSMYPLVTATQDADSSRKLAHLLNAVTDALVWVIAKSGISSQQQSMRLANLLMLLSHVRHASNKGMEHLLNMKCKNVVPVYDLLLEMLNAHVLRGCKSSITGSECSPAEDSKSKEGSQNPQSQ

Structure (SMILES) | Potency [1] | outcome [2] | Potency [3] | Potency [4] | outcome [5] | Potency [6] | Potency [7]
CCO[Si](OCC)(OCC)c1ccccc1 | inactive | inactive | inactive | inactive | inactive | inactive | inactive
[Ca+2] | inactive | inactive | inactive | inactive | inactive | inactive | 
CC12CCC(C(=O)C1=O)C2(C)C (centres undefined) | inactive | inactive | inactive | inactive | inactive | inactive | 
O=C1NC(=O)C2CC=CCC12 (centres undefined) | inactive | inactive | inactive | inactive | inactive | inactive | inactive
CCC(=O)OCc1ccccc1 | inactive | inactive | inactive | inactive | inactive | inactive | inactive
C1CCC2=NCCCN2CC1 | inactive | inactive | inactive | inactive | inactive |  | inactive
CC1(C)[C@@H]2CC[C@@]1(C)[C@H](O)C2 | inactive | inactive | inactive | inactive | inactive | inactive | 
CC(C)(C#N)Nc1nc(Cl)nc(NC2CC2)n1 | inactive |  | inactive | inactive | inactive | 0.243 µM (active) | 
CCCCCCCCN1CCCC1=O | inactive | inactive | inactive | inactive | inactive | inactive | 
O=C(O)CNC(=O)c1ccc(CO)o1 | inactive | inactive | inactive | inactive | inactive | inactive | 
c1coc(CNc2ncnc3nc[nH]c23)c1 |  | inactive | inactive | inactive | inactive |  | 
OCCc1ccccn1 | inactive | inactive | inactive | inactive | inactive | inactive | 
CCOc1ccccc1OCC | inactive | inactive | inactive | inactive | inactive | inactive | inactive
CC(C)C(=O)OC(=O)C(C)C | inactive |  | inactive | inactive | inactive | inactive | inactive
O=S(=O)(O)c1cccc2ccccc12 | inactive | inactive | inactive | inactive | inactive | inactive | 
CCCn1cc[n+](C)c1C | inactive |  | inactive | inactive | inactive |  | 
CC(C)CC(C)(N)C#N (centres undefined) | inactive | inactive | inactive | inactive | inactive | inactive | inactive
NC(=O)Cc1cccc2ccccc12 | inactive | inactive | inactive | inactive | inactive | inactive | inactive
Cc1nc(C2CCCCC2)c(-c2ccc(S(N)(=O)=O)c(F)c2)o1 | inactive | inactive | inactive | inactive | inactive | inactive | inactive
CC(C#N)(CCC(=O)O)N=NC(C)(C#N)CCC(=O)O (centres undefined) | inactive | inactive | inactive | inactive | inactive | inactive | inactive
Clc1cc(Cl)c(Cl)nc1Cl | inactive | inactive | inactive | inactive | inactive | inactive | 
CCCCOCCOC(=O)CCCCCCCCC(=O)OCCOCCCC | inactive |  | inactive |  | inactive | 30.6 µM (active) | 
O=C(c1ccccc1)C1(O)CCCCC1 | inactive | inactive | inactive | inactive | inactive | inactive | inactive
O=S(=O)(O)c1cccc2c(S(=O)(=O)O)cccc12 | inactive | inactive | inactive | inactive | inactive | inactive | 
Cc1ccccc1N=C(N)N=C(N)N | inactive | inactive | inactive | inactive | inactive | inactive | 
c1ccc(CCc2ccccc2)cc1 | inactive | inactive | inactive | inactive | inactive | inactive | inactive
CN(C)CCCCCCN(C)C | inactive | inactive | inactive | inactive | inactive | inactive | 
CCN(C=O)CC | inactive | inactive | inactive | inactive | inactive | inactive | 
C=C(C)C(=O)OCC1CCCO1 (centres undefined) | inactive | inactive | inactive | inactive | inactive | inactive | inactive
Nc1ccccn1 | inactive | inactive | inactive | inactive | inactive | inactive | 
